FBPA Giardia inh = qHTS Assay for Inhibitors of Fructose-1,6-bisphosphate Aldolase from Giardia Lamblia | A8B2U2 | purified Giardia FBPA | Potency, µM (highest dose often 59.6 µM), without a hit: at the top dose activity, negative = inhibition, most hits filed as inhibitors | hit rate 0.71% among 290,000 | AID 2451, 2010; also: potency is read from the fitted curve at half-maximal effect; % is scaled to controls: 0 for no effect and ±100 for the full control effect; nearly all actives have a fitted effect of over 55% in size
Target sequence (A8B2U2 whole entry, looked up): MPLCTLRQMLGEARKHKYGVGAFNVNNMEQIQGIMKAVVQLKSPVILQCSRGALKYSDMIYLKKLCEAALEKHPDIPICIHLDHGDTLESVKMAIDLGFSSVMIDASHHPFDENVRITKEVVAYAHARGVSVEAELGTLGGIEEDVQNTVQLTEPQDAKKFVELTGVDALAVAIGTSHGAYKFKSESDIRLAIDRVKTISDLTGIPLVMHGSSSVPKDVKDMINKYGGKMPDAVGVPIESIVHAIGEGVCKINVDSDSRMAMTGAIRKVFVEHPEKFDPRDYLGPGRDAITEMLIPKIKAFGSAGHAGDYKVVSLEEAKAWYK
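Giardia FBPA (40 nM reagent) was preincubated 10 min at RT with compound (up to 57.5 uM final), then substrate plus GAPDH/TPI/NAD/arsenate coupling system with diaphorase/resazurin was added; resorufin fluorescence (525/598 nm) was read after 20 min.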
Shiga toxin inh = A qHTS for Small Molecule Inhibitors of Shiga Toxin; Vero cells, Shiga toxin protein synthesis inhibition reporter; inhibition, % at 38.7 µM; hit rate 9.2% among 290,000; AID 2315, 2010; in the data active = inhibition mostly above about 28%, no sharp cut-off; inactive = mostly below about 43%; also: 0% is about no effect
Pf growth 96h = Primary qHTS for delayed death inhibitors of the malarial parasite plastid, 96 hour incubation; hit rate 6.9% among 320,000; AID 504834, 2011; P. falciparum luciferase reporter growth, 96 h; Potency, µM (top dose mostly 28.7 µM), for the others: at the top dose activity change, negative = inhibition, usual class: inhibitors; also: potency is read from the fitted curve at half-maximal effect; % is scaled to controls: 0 for no effect and ±100 for the full control effect
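Luminescence readout: decreased luciferase signal marks inhibited growth of reporter-expressing P. falciparum in infected red cells (2% hematocrit, 0.05% parasitemia final), exposed to compound two generations (96 h, 37 C, 5% CO2).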
Pf growth 48h = Primary qHTS for delayed death inhibitors of the malarial parasite plastid, 48 hour incubation; P. falciparum luciferase growth in erythrocytes, 48 h; Potency, µM (titrated, usually from 28.7 µM), without a hit: at the top dose activity change, negative = inhibition, hits mostly inhibitors; hit rate 5.9% among 310,000; AID 504832, 2011; also: potency is read from the fitted curve at half-maximal effect; % is scaled to controls: 0 for no effect and ±100 for the full control effect
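Luciferase-expressing P. falciparum in infected erythrocytes (2% hematocrit, 0.1% parasitemia final) in RPMI 1640/0.5% Albumax were exposed to compound for 48 hours at 37 C, 5% CO2; growth read as luminescence.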
NS1 function inh = qHTS Assay for Inhibitors of Influenza NS1 Protein Function; hit rate 0.4% among 270,000; Potency, µM (highest dose often 46.1 µM), for the others: top-dose activity, positive = more growth; AID 2326, 2010; calls by dose curve; also: potency is read from the fitted curve at half-maximal effect; actives are rising curves; nearly all actives have a fitted effect of over 50% in size
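Compounds were scored for reversing the slow growth caused by influenza A NS1 in S. cerevisiae, measured by optical density at 600 nm. Assay medium contained 2% galactose at pH 6.0; NS1-free yeast of the same strain were the positive control.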
CHX counter = Cycloheximide Counterscreen for Small Molecule Inhibitors of Shiga Toxin; AID 2314, 2010; hit rate 12% among 300,000; cell reporter, cycloheximide protein synthesis inhibition counterscreen; max response, %; in the data active = max response mostly above about 13%, no sharp cut-off; inactive = mostly below about 14%; also: read at 38.3 µM for the half of the compounds with a filed dose; 0% is about no effect
Numbers without * were called inactive; ? = inconclusive; / = no result shown; ! = not active in a repeat; [ ] = dose if it differs, or a comment. An excerpt weighted towards active compounds, which were near 21% of everything screened. Unless noted, calls follow the shape of the dose curve; as a rule, active = well fitted curve in the direction sought with a large enough effect; inconclusive = small, poorly fitted or top-dose-only effect, or another doubt; inactive = no such curve, though single readings can be large; an effect the other way counts as inactive or inconclusive.

SMILES | FBPA Giardia inh | Shiga toxin inh | Pf growth 96h | Pf growth 48h | NS1 function inh | CHX counter
CCCOc1ccc(CN(C)c2ncnc(N)n2)cc1 | 1% | 10 | 123% | 25% | -4% | -1
C=CCn1c(SCC(=O)Nc2nncs2)nnc1-c1ccco1 | -24% | -10 | 2% | 48% | -1% | -2
Cc1cc(C)n(-c2cc(N3CCN(S(=O)(=O)c4ccc(Br)cc4)CC3)ccc2[N+](=O)[O-])n1 | 0% | -8 | ? | ? | ? | -3
Cc1ccc(S(=O)(=O)N[C@@H](CCCCN)C(=O)CCl)cc1 | -2% | / | 12µM* | ? | -6% | /
Cc1nc2ccccc2c(=O)n1CCc1ccccc1 | -2% | 53 | ? | ? | -8% | 16*
N#CC1CC(c2ccccc2)=NN1c1ccccc1[N+](=O)[O-] (stereo not given) | -6% | 113* | 0% | 87% | / | 48*
COc1ccc(S(=O)(=O)Nc2cc3[nH]c(=O)oc3cc2C)cc1 | -16% | -8 | 8.3µM* | 17% | 7% | 1
COc1cccc(NC(=O)CSc2ccc3nnc(CCNC(=O)c4ccccc4)n3n2)c1 | -3% | -8 | 10µM* | -23% | -9% | 10
O=C(NC(=S)NCCC1=CCCCC1)c1ccco1 | -6% | 107* | ? | 116% | -19% | 37*
OC1(Cc2cc(-c3ccccc3)no2)CCN(CCCc2ccccc2)CC1 | 2% | 6 | 3.3µM* | 6.6µM* | 9% | 3
CN(Cc1ccccc1)C(=O)COC(=O)c1ccc(Cl)cc1N | 6% | 47 | 17% | 12% | / | 29*
O=C(N/N=C/c1cccs1)c1cc(-c2ccncc2)nc2ccccc12 | 5% | -2 | ? | -12% | -11% | -1
COCCNC(=O)/C(C#N)=C/c1c(N2CC(C)OC(C)C2)nc2ccccn2c1=O (stereo not given) | 2% | -3 | 24% | 21% | -7% | -5
CN1N=C(C(C)(C)C)CSC1=Nc1ccccc1 | 3% | 36 | 15% | 0% | -3% | 16
CN(CCO)C(=O)c1ccc(-c2nn(C)c(=O)c3ccccc23)cc1 | -2% | -9 | 6% | 9% | 1% | 8
CCOC(=O)C1=C(CN2CCN(C(=O)c3ccco3)CC2)NC(=O)NC1c1ccc(OC(C)C)cc1 (stereo not given) | / | -3 | ? | 12µM* | -1% | 10
Cc1ccc2[nH]cc(C(=O)NCc3cccs3)c(=O)c2c1 | 3% | -5 | -5% | ? | 6%[9.22 µM] | 10
COc1ccc(/C=C/C(=O)N2CCNC(=O)C2)c(OC)c1 | 0% | 27 | 64% | 37% | 6% | 14*
Cc1ccc([N+](=O)[O-])cc1N/C=C1\CCc2ccccc2C1=O | ? | 52* | ? | 23% | -4% | 13*
Cc1cc2ccccn2c1C(=O)Nc1cccc(Cl)c1 | -13% | 75* | 42% | 51% | / | 53*
CC(C)C[C@@H](CC(=O)N[C@H](CC(=O)N[C@@H]1CCNC[C@H]1C(=O)N[C@H](CC(=O)N[C@@H](CCC(=O)O)CC(=O)O)Cc1ccccc1)C(C)C)NC(=O)[C@@H]1CNCC[C@H]1N | 7% | / | / | / | / | /
CCOc1ccc2nc(NC(=S)N(C)C)sc2c1 | 13% | 104* | ? | / | -141% | 56*
CCOc1ccc(N2CC(NS(=O)(=O)c3cccnc3)CC2=O)cc1 (stereo not given) | / | / | 17% | 11% | / | /
Cc1cccc2c1NC(=O)C21OCC(CO)([N+](=O)[O-])CO1 (stereo not given) | -6% | -8 | 2.6µM* | 7% | 6% | -3
COc1ccc(CNS(=O)(=O)c2cc(Br)cc3c2N(C(C)=O)C(C)C3)cc1 (stereo not given) | 5% | -5 | 4.1µM* | -8% | 6% | -1
SMILES | FBPA Giardia inh | Shiga toxin inh | Pf growth 96h | Pf growth 48h | NS1 function inh | CHX counter
O=C(CSc1n[nH]c(=O)n1-c1cccnc1)Nc1ccccc1 | / | 33 | 29% | -4% | 10% | -2
O=C(Nc1ccc(Cl)cc1)Nc1cccc(C(=O)O)c1 | 10% | 110* | 3.7µM* | -13% | 1% | 52*
COc1ccc(CC(=O)N2CCCc3ccccc32)cc1OC | 0% | -14 | 9% | ? | -4% | -3
CC(NC(=O)C1CCCN(C(=O)c2ccc(Cl)cc2)C1)c1cccc(C(F)(F)F)c1 (stereo not given) | / | / | ? | 13µM* | / | /
Cc1ccc(S(=O)(=O)N2CCN(S(C)(=O)=O)C2)cc1 | 1% | -9 | 13µM* | 7% | 4% | 1
CCCCOc1ccc(C(=O)N/C(=C\c2cccc([N+](=O)[O-])c2)C(=O)OC(C)C)cc1 | 0% | -9 | 0.47µM* | 0.59µM* | 6% | -4
Cc1ccccc1NC(=S)N(Cc1cccs1)C1CCCCC1 | 2% | 33 | -20% | ? | -3% | -1
COc1ccc(OC)c(CNc2ccc3c(c2)CCC3)c1 | ? | 66* | 10µM* | ? | 11% | 43*
Clc1ccc2c(N/N=C/c3cccnc3)ccnc2c1 | 2% | 24 | 0.83µM* | 0.66µM* | / | 17*
CSCC[C@@H](CO)NC(=O)c1ccc2nc(C3CCCCC3)oc2c1 | 14% | -3 | ? | -6% | 1% | -3
CCC(C(=O)Nc1ccon1)c1ccccc1 (stereo not given) | 0% | -1 | -28% | 13% | 0% | -3
COc1cc(CNc2cccc(C(=O)O)c2)cc(Br)c1OCC(=O)NC(C)(C)C | 27% | -11 | 12µM* | 6% | ? | 12
COc1cc(/C=N/N2CCOCC2)ccc1OC(=O)c1ccco1 | -3% | 6 | 2% | 2% | / | 26
CC(=O)Nc1ccc(SC[C@H](Cc2ccccc2)N2CCN(CC(C)C)CCC2=O)cc1 | 7% | -4 | 4.7µM* | 7.4µM* | -2% | -2
NC(=O)COc1ccc2oc(-c3ccccc3)cc(=O)c2c1 | 1% | 69* | 27%[5.75 µM] | 123% | / | 27*
Cc1cc(C)nc(-n2ncc3c2CC(c2ccccc2)CC3=O)n1 (stereo not given) | 3% | -6 | ? | -28% | 8% | -2
CCN1CCN(c2c(Cl)cccc2NC(=O)c2ccc([N+](=O)[O-])cc2)CC1 | -3% | -13 | 10% | -39%[1.15 µM] | 3% | -9
O=C(Nc1nnc(SCc2ccc(F)cc2)s1)C1CC(=O)N(Cc2ccccc2)C1 (stereo not given) | 18% | -12 | 7.4µM* | -14% | 22% | -3
COc1ccc(CCN2CN(S(=O)(=O)c3ccccc3)c3nc4ccccc4nc32)cc1 | -2% | -10 | 10µM* | 12µM* | 11% | 2
CN(C)c1ccc(CN(C(=O)c2cc3ccccc3oc2=O)C2CCS(=O)(=O)C2)cc1 (stereo not given) | / | 63* | ? | -16% | -4% | 47*
CC(C)(C)OC(=O)N1CCC(c2c(C(=O)NCC3CCN(C4CCCC4)C3)cnn2-c2cccc(Cl)c2)CC1 (stereo not given) | -23% | -8 | -5% | ? | 14% | -8
O=C(NC1CCCCC1)c1n[nH]c2c1CCCCC2 | / | / | 47% | ? | / | /
Cn1c(C(=O)N2COCC2(C)C)cc2c(=O)n3ccccc3nc21 | -1% | 75* | -13% | 85% | -19% | 35*
S=c1[nH]c2cc3ccccc3cc2[nH]1 | -9% | 98*! | ? | -1% | -4% | 43*!
CCOC(=O)c1sc(/S(C)=N\S(=O)(=O)c2cccc(Cl)c2)c2c1CCC=C2 (stereo not given) | ? | -10 | ? | ? | -1% | 1

Compound activity deposited in PubChem by National Center for Advancing Translational Sciences (NCATS).
